# From PubChem BioAssay
# The source made the active and inactive calls. Unless noted, the rule behind the calls is not given here.
# Assays:
# [1] = compound effects on lung adenocarcinoma cell viability – A549, calcein-AM fluorescence, 48 h, basal, profiling panel (AID 1162); details: higher = more signal; note: test concentration not given here
# [2] = compound effects on differentiated 3T3-L1 adipocyte viability – cell-based, 3T3-L1 adipocytes, calcein-AM fluorescence, 48 h, basal, profiling panel (AID 1163); details: 3T3-L1 adipocytes viability, higher = more signal; note: test concentration not given here
# [3] = compound effects on hepatocellular carcinoma cell viability – HepG2, calcein-AM fluorescence, 48 h, basal, profiling panel (AID 1164); details: higher = more signal; note: test concentration not given here
# [4] = compound effects on multiple myeloma cell viability – MM1S, calcein-AM fluorescence, 48 h, basal, profiling panel (AID 1165); details: higher = more signal;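 note: viability of MM1S multiple myeloma cells under basal unstimulated conditions; test concentration not given here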
# [5] = calcein-AM signal in unstimulated myeloma cells – cell-based, calcein-AM fluorescence, 48 h, PK04 Diversity Set, profiling panel (AID 1166); details: RPMI8226 myeloma viability, higher = more signal;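 note: cells grown under basal conditions without added stimulus; test concentration not given here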
# [6] = JC-1 mitochondrial signal, unstimulated HepG2 cells – cell-based, JC-1 fluorescence, 24 h, 100 nL compound, profiling panel (AID 1167); details: HepG2 mitochondrial potential, higher = more signal; note: test concentration not given here
# [7] = JC-1 mitochondrial signal, unstimulated adipocytes – cell-based, JC-1 fluorescence, 3T3-L1 adipocytes, 24 h, 100 nL compound, profiling panel (AID 1168); details: JC-1 mitochondrial fluorescence, higher = more signal, called active from +8 up or from −8 down; note: test concentration not given here
# [8] = JC-1 mitochondrial signal, unstimulated myeloma cells – cell-based, JC-1 fluorescence, RPMI8226, 24 h, 100 nL compound, profiling panel (AID 1169); details: JC-1 mitochondrial potential fluorescence, higher = more signal; note: test concentration not given here
# [9] = JC-1 mitochondrial signal, unstimulated MM1S myeloma – cell-based, JC-1 fluorescence, 24 h, 100 nL compound, profiling panel (AID 1170); details: MM1S mitochondrial potential, higher = more signal; note: test concentration not given here
# [10] = resazurin metabolic signal in A549 cells – cell-based, resazurin fluorescence, 24 h, PK04 Diversity Set, profiling panel (AID 1171); details: A549 viability, higher = more signal, called active from +8 up or from −8 down; note: test concentration not given here
# [11] = resazurin metabolic signal in HepG2 cells – cell-based, resazurin fluorescence, 24 h, PK04 Diversity Set, profiling panel (AID 1172); details: HepG2 viability, higher = more signal; note: test concentration not given here
# [12] = budding yeast growth changes without added modifier – OD600, strain BY4716, 24 h, basal condition, primary screen (AID 1173); details: S. cerevisiae BY4716 growth, OD600, 24 h; higher = more signal, called active from +8 up or from −8 down
# [13] = viability profiling in MM1S myeloma cells – cell-based, resazurin fluorescence, basal, 24 h, PK04 Diversity Set, profiling panel (AID 1174); details: higher = more signal, called active from +8 up or from −8 down; note: test concentration not given here
# [14] = molecular target: Dihydroorotate dehydrogenase (quinone), mitochondrial (Plasmodium falciparum (isolate 3D7)) (UniProt Q08210); test: inhibition of P. falciparum DHODH – biochemical, C-terminal His tag, absorbance 600 nm, primary screen (AID 1175); details: PfDHODH enzyme, DCIP absorbance 600 nm; higher = more signal, called active from +8 up or from −8 down;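 note: recombinant parasite enzyme with a five histidine tag at its C terminus; test concentration not given here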
# Sequence of Dihydroorotate dehydrogenase (quinone), mitochondrial (Plasmodium falciparum (isolate 3D7)) (Q08210 whole entry, looked up): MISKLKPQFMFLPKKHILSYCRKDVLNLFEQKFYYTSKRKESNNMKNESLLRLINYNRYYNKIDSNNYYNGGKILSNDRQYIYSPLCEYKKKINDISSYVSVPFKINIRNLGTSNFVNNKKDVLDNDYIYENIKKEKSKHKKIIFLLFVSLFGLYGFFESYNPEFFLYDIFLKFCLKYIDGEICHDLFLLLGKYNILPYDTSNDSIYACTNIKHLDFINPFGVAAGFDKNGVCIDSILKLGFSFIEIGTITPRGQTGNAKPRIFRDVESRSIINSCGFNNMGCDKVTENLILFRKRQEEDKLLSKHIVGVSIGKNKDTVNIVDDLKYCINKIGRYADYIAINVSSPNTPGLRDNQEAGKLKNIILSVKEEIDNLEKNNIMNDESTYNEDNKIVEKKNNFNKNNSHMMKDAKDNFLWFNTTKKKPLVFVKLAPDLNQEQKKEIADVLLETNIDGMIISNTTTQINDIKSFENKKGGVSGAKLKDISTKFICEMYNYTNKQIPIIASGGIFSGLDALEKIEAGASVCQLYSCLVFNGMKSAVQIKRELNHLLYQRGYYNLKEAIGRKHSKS
# [15] = inhibition of PAO1 biofilm formation – strain PAO1, LB-PBS medium, absorbance 600 nm, primary screen (AID 1176); note: test concentration not given here; details: P. aeruginosa PAO1 growth/biofilm, A600, 12 h; higher = more signal
# [16] = growth modulation of vineyard yeast isolate – strain RM11-1a, OD600, basal, 24 h, primary screen (AID 1177);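 note: cultures grown under basal conditions with no added stressor; test concentration not given here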; details: S. cerevisiae RM11-1a growth, OD600, 24 h; higher = more signal, called active from +8 up or from −8 down
# [17] = growth of efflux-deficient E. coli DRC39 – strain DRC39, OD650, 24 h, E. coli filamentation inducers, primary screen (AID 1178);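 note: growth measured as culture turbidity by optical density at 650 nm; test concentration not given here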; details: E. coli DRC39 acrAB, higher = more signal, called active from +8 up or from −8 down
# [18] = growth of efflux-deficient E. coli DRC39 – strain DRC39, OD650, 48 h, E. coli filamentation inducers, primary screen (AID 1179);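 note: screen aims at cell division blockers that make cells filament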; details: E. coli DRC39 delta-acrAB growth, higher = more signal, called active from +8 up or from −8 down
# [19] = viability profiling in RPMI8226 myeloma cells – cell-based, resazurin fluorescence, basal, 24 h, PK04 Diversity Set, profiling panel (AID 1180); details: higher = more signal;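 note: RPMI8826 multiple myeloma cell line at 5000 cells per well; test concentration not given here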
# [20] = molecular target: E3 ubiquitin-protein ligase XIAP (Homo sapiens) (UniProt P98170); test: small molecules binding XIAP protein – biophysical, small-molecule microarray, fluorescence 635 nm, primary screen (AID 1181); details: higher = more signal;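 note: score merges 667 nm emission and signal to noise over triplicate slides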
# Sequence of E3 ubiquitin-protein ligase XIAP (Homo sapiens) (P98170 whole entry, looked up): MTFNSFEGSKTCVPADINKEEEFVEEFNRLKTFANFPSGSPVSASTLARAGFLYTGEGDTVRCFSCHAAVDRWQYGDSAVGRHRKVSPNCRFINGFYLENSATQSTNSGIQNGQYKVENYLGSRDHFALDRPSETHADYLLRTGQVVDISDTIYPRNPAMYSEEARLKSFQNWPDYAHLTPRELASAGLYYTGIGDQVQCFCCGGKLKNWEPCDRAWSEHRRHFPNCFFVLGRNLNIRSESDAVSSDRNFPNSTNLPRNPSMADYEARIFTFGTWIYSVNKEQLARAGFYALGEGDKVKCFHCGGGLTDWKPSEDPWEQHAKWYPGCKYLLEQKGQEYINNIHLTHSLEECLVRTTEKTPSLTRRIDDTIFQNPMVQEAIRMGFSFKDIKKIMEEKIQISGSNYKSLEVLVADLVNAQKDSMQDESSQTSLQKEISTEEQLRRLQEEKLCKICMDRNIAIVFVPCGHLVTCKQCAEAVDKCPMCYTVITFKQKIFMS
SMILES,z-score [1],z-score [2],z-score [3],z-score [4],z-score [5],z-score [6],z-score [7],z-score [8],z-score [9],z-score [10],z-score [11],z-score [12],z-score [13],composite z-score [14],z-score [15],z-score [16],z-score [17],z-score [18],z-score [19],composite z-score [20]
COCCCNC(=O)[C@@]1(C)c2ccccc2C(=O)N(Cc2cc(C(F)(F)F)cc(C(F)(F)F)c2)[C@H]1c1ccc(CO)cc1,-0.0997,-0.872,0.771,0.384,-0.509,1.59,1.01 (inactive),0.222,-0.668,0.545 (inactive),-0.063,-0.0384 (inactive),0.186 (inactive),1.03 (inactive),0.127 (inactive),0.429 (inactive),0.534 (inactive),1.3 (inactive),0.394,-0.204
COCCOC(=O)N1C(=O)[C@@]2(c3cc(C#CCCO)ccc31)[C@H](c1ccccc1OCCO)N1[C@H](c3ccccc3)[C@H](c3ccccc3)OC(=O)[C@H]1[C@@H]2C(=O)N1CCN(c2ncccn2)CC1,-0.442,-0.692,0.0682,-0.448,-0.0718,0.609,0.188 (inactive),-0.0523,-1.1,-0.467 (inactive),-0.0071,1.42 (inactive),-0.285 (inactive),-0.465 (inactive),1.6 (inactive),2.18 (inactive),-0.0933 (inactive),-0.27 (inactive),-0.803,-0.0304
COC(=O)[C@@]1(Cc2ccc(F)cc2)[C@H]2c3cc(C(=O)N(C)C)n(CCc4ccccn4)c3C[C@H]2CN1C(=O)c1ccccc1,-0.619,0.698,-1.39,0.0635,-0.722,-0.0662,-0.539 (inactive),-0.153,0.95,0.429 (inactive),0.244,0.676 (inactive),-0.309 (inactive),-0.804 (inactive),0.0944 (inactive),-0.182 (inactive),0.2 (inactive),-1.02 (inactive),0.357,0.254
Cc1cc(C)c(C(O)C2C=CC3C(=O)N(C)C(=O)C3N2Nc2ccccc2)c(C)c1 (stereo not given),-1.02,-0.904,-0.798,-0.305,-0.681,-1.73,-1 (inactive),-0.207,0.434,-0.551 (inactive),-1.03,-0.0657 (inactive),-1.1 (inactive),0.0016 (inactive),0.944 (inactive),-0.362 (inactive),-0.709 (inactive),-0.456 (inactive),-1.46,0.372
O=C(O)[C@H]1C[C@H]2C(=O)NCC(=O)N2[C@H]1c1ccc(O)cc1,1.14,0.108,0.752,-2.55,-0.593,2.37,-0.262 (inactive),-0.629,-1.43,0.672 (inactive),1.46,-1.25 (inactive),0.866 (inactive),-0.592 (inactive),0.0904 (inactive),-0.804 (inactive),1.49 (inactive),1.51 (inactive),0.839,-0.211
CCOC(=O)C[C@H]1[C@H](OC(=O)c2ccc(C(=O)c3ccccc3)cc2)[C@@H](NC(=O)C2CCCCC2)c2cc(OCCCO)ccc2N1C(=O)c1ccccc1,-0.195,-0.589,0.431,-1.21,-0.681,1.4,-0.355 (inactive),0.0249,-0.0847,0.352 (inactive),-0.341,-0.153 (inactive),-0.239 (inactive),-1.06 (inactive),0.0186 (inactive),-0.3 (inactive),-0.715 (inactive),-0.549 (inactive),-0.125,-0.145
C=C(COC)/C(=C/C[C@H](OC(=O)c1ccncc1)c1cccc(OCCO)c1)c1cc(C(=O)OC)ccc1OC,0.404,0.987,-0.0353,-1.15,-0.686,1.51,0.246 (inactive),-0.351,0.0566,1.14 (inactive),0.13,-0.0964 (inactive),0.544 (inactive),-2.67 (inactive),-0.21 (inactive),-0.42 (inactive),0.629 (inactive),0.237 (inactive),0.406,-0.102
COc1ccc([Si](C)(C)[C@@H]2[C@@H](CCn3cc([C@H](O)c4ccccc4)nn3)O[C@]3(C(=O)N(Cc4cccc(N5CCOC5=O)c4)c4ccccc43)[C@H]2C)cc1,1.6,-0.392,1.31,-2.15,0.274,1.84,2.73 (inactive),-0.671,-0.0958,0.181 (inactive),0.194,-0.611 (inactive),-2.91 (inactive),0.539 (inactive),1.35 (inactive),1.98 (inactive),1.44 (inactive),1.45 (inactive),-0.424,-0.102
